According to publication PMC7862700, “An all-to-all approach to the identification of sequence-specific readers for epigenetic DNA modifications on cytosine”:

Legend:
Experiment in all cases: DAPPL (digital affinity profiling via proximity ligation, sequencing); 10 mM Tris-HCl pH 7.5, 50 mM NaCl, 1 mM DTT, 4% glycerol, room temperature, 30 min; GST-TFs on glutathione beads, 16-mer random dsDNA library, 0.1% formaldehyde crosslink after washing; high values mean tight binding
Settings in all cases: protein: recombinant; tags: N-terminal GST; dsDNA, one strand shown
FLI1 = target: T1, FLI1 (Homo sapiens, UniProt Q01543 1-452)
T1 sequence: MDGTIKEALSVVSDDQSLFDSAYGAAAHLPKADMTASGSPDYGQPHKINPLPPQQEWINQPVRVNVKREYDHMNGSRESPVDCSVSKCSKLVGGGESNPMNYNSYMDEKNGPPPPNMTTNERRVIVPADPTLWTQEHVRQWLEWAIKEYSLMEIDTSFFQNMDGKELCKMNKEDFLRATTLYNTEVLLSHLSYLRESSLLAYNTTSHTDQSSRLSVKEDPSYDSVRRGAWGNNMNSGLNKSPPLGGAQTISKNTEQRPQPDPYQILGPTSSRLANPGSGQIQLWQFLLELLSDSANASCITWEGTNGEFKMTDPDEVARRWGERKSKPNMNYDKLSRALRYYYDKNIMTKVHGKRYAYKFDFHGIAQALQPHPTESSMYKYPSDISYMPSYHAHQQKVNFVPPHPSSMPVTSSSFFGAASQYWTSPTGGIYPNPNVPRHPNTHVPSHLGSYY
Method in brief: (§1)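 Yeast served to express human transcription factors as GST fusions, which were then captured on glutathione beads and labelled with DNA barcodes. Pooled with a tag-only sample, they were incubated with 200 nmole of a 16-mer random double-stranded DNA library for 30 min at room temperature in Tris/NaCl/DTT/glycerol buffer, washed, crosslinked with 0.1% formaldehyde, ligated by proximity, amplified by PCR and sequenced. Dividing each hexamer's read frequency for a factor by its frequency for the tag-only sample gives the binding signal.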

ELF1 = ELF1 (Homo sapiens, UniProt P32519 1-619)
Sequence of ELF1 (P32519 whole entry): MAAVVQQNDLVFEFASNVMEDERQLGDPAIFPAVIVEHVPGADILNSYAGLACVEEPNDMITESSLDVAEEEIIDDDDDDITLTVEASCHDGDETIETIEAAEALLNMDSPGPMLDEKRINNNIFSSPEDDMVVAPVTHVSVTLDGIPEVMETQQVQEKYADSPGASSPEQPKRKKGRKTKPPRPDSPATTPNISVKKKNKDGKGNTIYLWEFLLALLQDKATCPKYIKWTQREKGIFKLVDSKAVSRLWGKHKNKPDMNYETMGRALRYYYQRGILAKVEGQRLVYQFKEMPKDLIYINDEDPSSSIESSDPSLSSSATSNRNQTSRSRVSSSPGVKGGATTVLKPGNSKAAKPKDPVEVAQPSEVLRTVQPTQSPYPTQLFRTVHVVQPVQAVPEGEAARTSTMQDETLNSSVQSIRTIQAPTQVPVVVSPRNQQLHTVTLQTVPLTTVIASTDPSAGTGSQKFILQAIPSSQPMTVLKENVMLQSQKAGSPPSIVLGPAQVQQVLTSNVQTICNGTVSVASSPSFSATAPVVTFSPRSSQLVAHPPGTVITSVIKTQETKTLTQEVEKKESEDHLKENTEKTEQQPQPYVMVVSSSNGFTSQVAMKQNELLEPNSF
Method in brief: as §1

SPIB = SPIB (Homo sapiens, UniProt Q01892 1-262)
Sequence of SPIB (Q01892 whole entry): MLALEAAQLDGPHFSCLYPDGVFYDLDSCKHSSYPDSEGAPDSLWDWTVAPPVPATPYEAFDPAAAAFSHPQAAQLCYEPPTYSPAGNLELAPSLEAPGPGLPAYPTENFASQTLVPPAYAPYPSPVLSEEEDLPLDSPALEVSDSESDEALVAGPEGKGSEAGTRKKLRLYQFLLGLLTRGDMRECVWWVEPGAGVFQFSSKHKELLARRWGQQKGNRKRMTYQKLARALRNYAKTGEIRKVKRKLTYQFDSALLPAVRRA
Method in brief: as §1

ELK3 = target: T2, ELK3 (Homo sapiens, UniProt P41970 1-407)
T2 sequence: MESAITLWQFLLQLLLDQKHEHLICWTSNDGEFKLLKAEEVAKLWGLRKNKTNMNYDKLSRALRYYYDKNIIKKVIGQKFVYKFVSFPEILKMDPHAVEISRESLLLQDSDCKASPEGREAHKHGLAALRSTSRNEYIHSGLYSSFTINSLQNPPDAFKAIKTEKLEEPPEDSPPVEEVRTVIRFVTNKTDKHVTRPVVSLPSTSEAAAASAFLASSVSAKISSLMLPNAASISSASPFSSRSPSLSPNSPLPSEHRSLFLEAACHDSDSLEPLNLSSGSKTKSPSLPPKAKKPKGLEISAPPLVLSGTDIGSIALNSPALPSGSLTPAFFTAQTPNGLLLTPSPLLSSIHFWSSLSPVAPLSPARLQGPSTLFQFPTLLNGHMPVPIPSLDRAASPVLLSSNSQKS
Method in brief: as §1

ELF4 = ELF4 (Homo sapiens, UniProt Q99607 1-663)
Sequence of ELF4 (Q99607 whole entry): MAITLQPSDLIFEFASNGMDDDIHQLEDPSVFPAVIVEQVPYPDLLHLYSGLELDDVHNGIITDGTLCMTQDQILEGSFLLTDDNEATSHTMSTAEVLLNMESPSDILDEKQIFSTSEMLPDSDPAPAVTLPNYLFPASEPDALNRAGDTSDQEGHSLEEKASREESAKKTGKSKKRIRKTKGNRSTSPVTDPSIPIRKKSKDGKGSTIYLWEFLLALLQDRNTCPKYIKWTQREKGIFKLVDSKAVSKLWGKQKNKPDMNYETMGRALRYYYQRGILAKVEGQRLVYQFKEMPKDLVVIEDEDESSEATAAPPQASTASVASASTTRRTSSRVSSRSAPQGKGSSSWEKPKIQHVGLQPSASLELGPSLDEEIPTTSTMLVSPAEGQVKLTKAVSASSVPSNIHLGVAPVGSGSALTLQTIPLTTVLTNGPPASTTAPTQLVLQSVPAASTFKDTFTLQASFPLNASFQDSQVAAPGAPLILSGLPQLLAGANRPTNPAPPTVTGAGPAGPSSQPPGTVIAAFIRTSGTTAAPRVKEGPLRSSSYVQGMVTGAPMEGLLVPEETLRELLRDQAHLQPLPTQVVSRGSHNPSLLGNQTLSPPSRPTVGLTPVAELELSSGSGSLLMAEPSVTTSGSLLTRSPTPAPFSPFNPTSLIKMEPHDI
Method in brief: as §1

ETV7 = target: T3, ETV7 (Homo sapiens, UniProt Q9Y603 1-341)
T3 sequence: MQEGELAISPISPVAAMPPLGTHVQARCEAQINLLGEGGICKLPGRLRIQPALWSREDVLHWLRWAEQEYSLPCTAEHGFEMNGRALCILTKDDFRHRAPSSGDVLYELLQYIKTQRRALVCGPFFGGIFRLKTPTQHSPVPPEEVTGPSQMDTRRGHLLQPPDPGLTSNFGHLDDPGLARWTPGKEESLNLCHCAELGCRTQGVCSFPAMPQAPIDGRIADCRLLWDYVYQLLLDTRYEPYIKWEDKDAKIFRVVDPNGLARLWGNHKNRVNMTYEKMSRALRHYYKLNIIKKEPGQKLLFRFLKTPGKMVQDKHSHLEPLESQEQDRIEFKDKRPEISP
Method in brief: as §1

GABPA = target: T4, GABPA (Homo sapiens, UniProt Q06546 1-454)
T4 sequence: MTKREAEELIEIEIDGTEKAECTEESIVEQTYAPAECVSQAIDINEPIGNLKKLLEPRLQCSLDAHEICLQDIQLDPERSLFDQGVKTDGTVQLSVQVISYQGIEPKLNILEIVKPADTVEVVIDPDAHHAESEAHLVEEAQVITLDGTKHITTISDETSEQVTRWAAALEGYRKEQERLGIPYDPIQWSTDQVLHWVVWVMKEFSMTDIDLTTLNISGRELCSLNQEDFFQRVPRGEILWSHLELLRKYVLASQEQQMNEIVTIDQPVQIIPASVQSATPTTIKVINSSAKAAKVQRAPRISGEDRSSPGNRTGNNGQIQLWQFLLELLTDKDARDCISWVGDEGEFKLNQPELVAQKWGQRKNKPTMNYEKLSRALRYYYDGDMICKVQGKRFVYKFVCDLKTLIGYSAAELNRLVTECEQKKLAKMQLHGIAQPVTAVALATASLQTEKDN
Method in brief: as §1

ERF = target: T5, ERF (Homo sapiens, UniProt P50548 1-548)
T5 sequence: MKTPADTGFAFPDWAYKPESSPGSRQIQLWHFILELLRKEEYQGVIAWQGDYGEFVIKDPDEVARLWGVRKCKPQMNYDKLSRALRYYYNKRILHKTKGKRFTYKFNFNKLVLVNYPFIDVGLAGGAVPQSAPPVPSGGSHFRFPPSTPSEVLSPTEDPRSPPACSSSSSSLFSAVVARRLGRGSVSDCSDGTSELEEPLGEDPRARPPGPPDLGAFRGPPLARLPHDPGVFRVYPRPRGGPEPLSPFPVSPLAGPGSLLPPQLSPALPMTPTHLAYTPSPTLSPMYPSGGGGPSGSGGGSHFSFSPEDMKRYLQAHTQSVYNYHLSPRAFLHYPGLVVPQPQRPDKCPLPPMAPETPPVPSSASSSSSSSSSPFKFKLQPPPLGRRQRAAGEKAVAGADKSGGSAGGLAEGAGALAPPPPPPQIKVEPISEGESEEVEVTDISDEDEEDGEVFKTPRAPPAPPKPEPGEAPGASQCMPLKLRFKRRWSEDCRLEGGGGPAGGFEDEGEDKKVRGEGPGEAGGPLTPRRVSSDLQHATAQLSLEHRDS
Method in brief: as §1

ETV3 = target: T6, ETV3 (Homo sapiens, UniProt P41162-2 1-143)
T6 sequence: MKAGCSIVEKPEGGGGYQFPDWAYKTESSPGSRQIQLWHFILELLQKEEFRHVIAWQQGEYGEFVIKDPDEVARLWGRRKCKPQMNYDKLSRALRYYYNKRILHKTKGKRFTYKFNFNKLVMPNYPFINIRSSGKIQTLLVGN
Method in brief: as §1

ETV6 = ETV6 (Homo sapiens, UniProt P41212 1-452)
Sequence of ETV6 (P41212 whole entry): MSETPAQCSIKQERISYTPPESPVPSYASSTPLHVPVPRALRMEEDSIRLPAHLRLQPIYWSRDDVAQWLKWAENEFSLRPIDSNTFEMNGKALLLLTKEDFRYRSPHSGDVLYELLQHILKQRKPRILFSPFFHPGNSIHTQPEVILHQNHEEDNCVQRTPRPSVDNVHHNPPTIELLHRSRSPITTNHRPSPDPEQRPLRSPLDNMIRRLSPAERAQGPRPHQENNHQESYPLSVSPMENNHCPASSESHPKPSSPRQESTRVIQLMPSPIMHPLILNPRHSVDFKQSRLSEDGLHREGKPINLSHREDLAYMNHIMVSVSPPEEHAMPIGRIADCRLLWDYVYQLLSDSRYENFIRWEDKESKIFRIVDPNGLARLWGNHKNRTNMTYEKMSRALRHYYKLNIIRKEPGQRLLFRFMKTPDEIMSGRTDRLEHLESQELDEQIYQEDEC
Method in brief: as §1

ELK1 = target: T7, ELK1 (Homo sapiens, UniProt P19419 1-428)
T7 sequence: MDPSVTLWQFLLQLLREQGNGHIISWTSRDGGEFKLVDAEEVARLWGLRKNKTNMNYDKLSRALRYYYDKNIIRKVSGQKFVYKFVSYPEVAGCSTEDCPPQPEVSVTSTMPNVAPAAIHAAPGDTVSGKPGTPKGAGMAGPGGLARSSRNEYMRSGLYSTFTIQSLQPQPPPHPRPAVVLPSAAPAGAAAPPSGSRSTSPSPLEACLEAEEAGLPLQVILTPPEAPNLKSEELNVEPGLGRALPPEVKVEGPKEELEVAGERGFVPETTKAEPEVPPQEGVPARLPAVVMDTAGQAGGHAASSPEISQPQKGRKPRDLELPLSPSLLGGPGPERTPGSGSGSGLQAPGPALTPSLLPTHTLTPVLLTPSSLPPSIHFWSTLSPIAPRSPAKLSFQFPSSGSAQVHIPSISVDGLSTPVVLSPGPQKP
Method in brief: as §1

ELK4 = target: T8, ELK4 (Homo sapiens, UniProt P28324-2 1-405)
T8 sequence: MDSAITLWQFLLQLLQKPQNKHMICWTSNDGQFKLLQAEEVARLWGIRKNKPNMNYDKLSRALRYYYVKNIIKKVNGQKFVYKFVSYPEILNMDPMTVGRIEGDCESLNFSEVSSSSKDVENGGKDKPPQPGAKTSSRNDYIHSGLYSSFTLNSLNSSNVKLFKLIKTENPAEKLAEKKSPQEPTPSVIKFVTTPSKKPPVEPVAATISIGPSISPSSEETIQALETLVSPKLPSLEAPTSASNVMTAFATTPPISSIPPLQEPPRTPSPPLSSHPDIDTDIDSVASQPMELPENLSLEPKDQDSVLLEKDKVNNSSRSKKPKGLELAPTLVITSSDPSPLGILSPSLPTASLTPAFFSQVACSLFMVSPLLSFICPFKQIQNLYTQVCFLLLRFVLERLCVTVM
Method in brief: as §1

ETV3L = target: T9, ETV3L (Homo sapiens, UniProt Q6ZN32 1-361)
T9 sequence: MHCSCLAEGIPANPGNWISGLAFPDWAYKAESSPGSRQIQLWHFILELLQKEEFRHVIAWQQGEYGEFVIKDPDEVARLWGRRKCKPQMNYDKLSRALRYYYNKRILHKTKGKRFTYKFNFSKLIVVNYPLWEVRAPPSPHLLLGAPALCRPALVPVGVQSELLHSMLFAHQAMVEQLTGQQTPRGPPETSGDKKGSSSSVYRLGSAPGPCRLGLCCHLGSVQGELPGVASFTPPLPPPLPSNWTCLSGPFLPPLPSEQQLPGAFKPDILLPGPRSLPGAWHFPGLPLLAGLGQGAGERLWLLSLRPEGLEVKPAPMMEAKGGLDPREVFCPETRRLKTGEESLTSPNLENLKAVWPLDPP
Method in brief: as §1

Sequence	binding signal (FLI1)	binding signal (ELF1)	binding signal (SPIB)	binding signal (ELK3)	binding signal (ELF4)	binding signal (ETV7)	binding signal (GABPA)	binding signal (ERF)	binding signal (ETV3)	binding signal (ETV6)	binding signal (ELK1)	binding signal (ELK4)	binding signal (ETV3L)
CAAAGT	1.01 fold enrichment (6-mer frequency, TF over GST control)	1.03 fold enrichment (6-mer frequency, TF over GST control)	1.04 fold enrichment (6-mer frequency, TF over GST control)	1.06 fold enrichment (6-mer frequency, TF over GST control)	1.03 fold enrichment (6-mer frequency, TF over GST control)	1 fold enrichment (6-mer frequency, TF over GST control)	–	–	–	–	–	–	–
ACCGTT	1.03 fold enrichment (6-mer frequency, TF over GST control)	–	–	–	1 fold enrichment (6-mer frequency, TF over GST control)	1.08 fold enrichment (6-mer frequency, TF over GST control)	1.02 fold enrichment (6-mer frequency, TF over GST control)	1.05 fold enrichment (6-mer frequency, TF over GST control)	1.01 fold enrichment (6-mer frequency, TF over GST control)	1 fold enrichment (6-mer frequency, TF over GST control)	–	–	–
GACTGC	1.03 fold enrichment (6-mer frequency, TF over GST control)	–	–	–	1.01 fold enrichment (6-mer frequency, TF over GST control)	–	1.11 fold enrichment (6-mer frequency, TF over GST control)	1.03 fold enrichment (6-mer frequency, TF over GST control)	–	–	1.03 fold enrichment (6-mer frequency, TF over GST control)	1.08 fold enrichment (6-mer frequency, TF over GST control)	1.02 fold enrichment (6-mer frequency, TF over GST control)
